The values that follow come from PubChem BioAssay (NCATS).

Each structure is given as a SMILES string. Inconclusive results are not listed. The source made the active and inactive calls. Unless noted, the call rests on the fitted dose curve; in most records, active means well fitted curve in the direction sought with a large enough effect; inconclusive means small, poorly fitted or top-dose-only effect, or another doubt; inactive means no such curve, though single readings can be large; an effect the other way counts as inactive or inconclusive.

The target of assay [1] is Estrogen receptor (Homo sapiens) (UniProt P03372). Kind of assay: qHTS assay for small molecule agonists of estrogen receptor alpha signaling (AID 588514; calls by dose curve;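 further: 0% = vehicle only and 100% = reference agonist; nearly all actives have a fitted effect of over 70% in size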). The method in brief: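 ER-alpha-UAS-bla GripTite HEK 293 cells in medium with 2% charcoal/dextran-treated FBS were treated with compound titrations at 37 C for 18 hrs; beta-lactamase reporter read by CCF4 fluorescence after 2 hrs at RT.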
Estrogen receptor (Homo sapiens), sequence (P03372 whole entry, looked up): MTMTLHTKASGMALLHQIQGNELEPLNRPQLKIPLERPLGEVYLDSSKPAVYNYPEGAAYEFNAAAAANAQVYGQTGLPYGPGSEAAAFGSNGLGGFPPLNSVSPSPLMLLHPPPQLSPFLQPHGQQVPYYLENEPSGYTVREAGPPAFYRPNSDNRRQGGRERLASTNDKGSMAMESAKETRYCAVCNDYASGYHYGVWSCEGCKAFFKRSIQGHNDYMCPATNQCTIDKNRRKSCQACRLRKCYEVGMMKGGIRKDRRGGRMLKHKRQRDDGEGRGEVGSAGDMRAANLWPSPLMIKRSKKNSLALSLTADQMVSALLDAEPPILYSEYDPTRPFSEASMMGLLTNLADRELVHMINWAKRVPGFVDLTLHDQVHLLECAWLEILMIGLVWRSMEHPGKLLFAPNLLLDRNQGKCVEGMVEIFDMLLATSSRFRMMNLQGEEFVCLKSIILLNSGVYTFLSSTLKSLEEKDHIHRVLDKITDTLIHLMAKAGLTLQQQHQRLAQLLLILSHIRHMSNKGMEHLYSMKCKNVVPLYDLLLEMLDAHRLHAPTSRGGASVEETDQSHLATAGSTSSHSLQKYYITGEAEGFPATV
In general terms: qHTS replaces the single test concentration by a dilution series.

Assay [2] concerns the target Glucocorticoid receptor (Homo sapiens) (UniProt P04150). Put plainly: qHTS assay for small molecule agonists of glucocorticoid receptor signaling (AID 588532; active means well fitted curve in the direction sought with a large enough effect in the signal ratio, with a control signal flat; the % refers to the signal ratio;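 further: 100% = dexamethasone at 0.1 µM and 0% = DMSO only wells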). To be noted: HeLa MMTV-bla, beta-lactamase ratio, agonist, 18 h; activation: stronger effect = higher value, percent of dexamethasone control, DMSO zero. The gist of the method: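 MMTV-bla HeLa, beta-lactamase reporter; medium with 1% charcoal/dextran-stripped FBS; cpds up to 92 uM, 18 h, 37 C; CCF4 readout 460/530 nm; Hill fit → EC50, efficacy vs 0.1 uM dexamethasone = 100%.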

The nature of assay [3]: qHTS assay for small molecule antagonists of peroxisome proliferator-activated receptor delta signaling (AID 588535; active means well fitted inhibition curve with a large enough effect in the signal ratio, with a control signal flat, not every such curve was filed as active; the % refers to the signal ratio;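 on max response: cells co-treated with a PPAR-delta agonist as stimulator during compound exposure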). To be noted: HEK293T PPARd-UAS-bla, beta-lactamase FRET ratio, 18 h; 460 nm channel. The method in brief:
(§1)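 GeneBLAzer PPAR-delta-UAS-bla HEK293T cells in medium with 2% charcoal/dextran FBS were preincubated 5 hrs at 37 C, then given compounds, incubated 18 hrs at 37 C, and read by CCF4 beta-lactamase fluorescence; IC50 from Hill fits.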

The target in assay [4] is Peroxisome proliferator-activated receptor delta (Homo sapiens) (UniProt Q03181). Described as above. The method in brief: as §1
Peroxisome proliferator-activated receptor delta (Homo sapiens), sequence (Q03181 whole entry, looked up): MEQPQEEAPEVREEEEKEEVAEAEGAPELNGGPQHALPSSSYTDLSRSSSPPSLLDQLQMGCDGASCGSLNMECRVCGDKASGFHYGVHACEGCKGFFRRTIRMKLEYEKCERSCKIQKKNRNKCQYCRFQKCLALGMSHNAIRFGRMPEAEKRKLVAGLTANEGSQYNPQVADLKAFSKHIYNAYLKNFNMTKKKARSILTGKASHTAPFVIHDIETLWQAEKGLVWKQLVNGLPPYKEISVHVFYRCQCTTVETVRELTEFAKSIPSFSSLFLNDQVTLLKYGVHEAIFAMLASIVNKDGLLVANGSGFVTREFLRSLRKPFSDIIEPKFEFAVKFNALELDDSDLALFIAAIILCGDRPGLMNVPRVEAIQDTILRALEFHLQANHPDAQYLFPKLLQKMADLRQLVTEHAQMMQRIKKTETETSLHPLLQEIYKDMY
The nature of assay [5]: qHTS assay for small molecule activators of the p53 signaling pathway (AID 651743; active means well fitted activation curve with a large enough effect in the signal ratio, not every such curve was filed as active; the % refers to the signal ratio; further: series mostly up to about 92 µM; % of control where 0% means no effect). To be noted: HCT-116 p53RE-bla, beta-lactamase FRET ratio, 16 h; activation: stronger effect = higher value. The method in brief:
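p53RE-bla HCT-116 cells with a stably integrated beta-lactamase reporter under p53 response elements were plated, rested 5 hours at 37 C/5% CO2, then exposed to compounds in DMSO for 16 hours at 37 C. LiveBLAzer B/G FRET substrate was read after 2 hours at room temperature.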

Assay [6] can be described thus: qHTS assay for environmental chemicals that activate the Aryl hydrocarbon Receptor (AhR) signaling pathway (AID 651777). Further: % of control where 0% means no effect; nearly all actives have a fitted effect of over 15% in size. To be noted: 1A2-DRE human hepatoma cells, luciferase, 24 h; activation: stronger effect = higher value. The method in brief: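 Luminescence (One-Glo, 30 min, room temperature) reports AhR-driven luciferase in stably transfected human hepatoma cells bearing DRE and CYP1A2 promoter. Cells (1,200/well) were treated with compound for 24 hr at 37 C in qHTS format.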

Assay [7] concerns the target Peroxisome proliferator-activated receptor alpha (Homo sapiens) (UniProt Q07869). Put plainly: qHTS assay for small molecule agonists of the peroxisome proliferator-activated receptor alpha (PPARalpha) signaling pathway (AID 651778). Further: % of control where 0% means no effect. To be noted: PathHunter PPARalpha complementation, chemiluminescence, 6 h; max response: stronger effect = higher value. The method in brief:
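Cells plated at 2,000/well and held overnight at 37 C, 5% CO2, then compound added by pin tool for 6 hr; after PathHunter detection reagent and 60 min at room temperature, chemiluminescence from enzyme complementation was read.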

Assay [8] in a line: qHTS assay for small molecule agonists of the antioxidant response element (ARE) signaling pathway measured by Nrf2-dependant transcriptional activity (AID 720636; active means well fitted curve in the direction sought with a large enough effect in the repeat runs; an effect the other way counts as inactive or inconclusive; further: % of control where 0% means no effect). The gist of the method: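 Nrf2-dependent transcription read as ONE-Glo luciferase signal from ARE-luc HepG2 reporter cells after 16 hr compound treatment at 37 C, 5% CO2, in assay medium with 1% dialyzed FBS.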
Assay [9] is described as follows: qHTS assay for small molecule agonists of the antioxidant response element (ARE) signaling pathway measured by Nrf2-dependant transcriptional activity - cell viability counter screen (AID 720653; active means well fitted curve in the direction sought with a large enough effect in the repeat runs; an effect the other way counts as inactive or inconclusive; further: on the % scale 0 is the no-effect control and ±100 the full control effect). To be noted: ARE-bla HepG2 viability, CellTiter-Glo ATP luminescence, 16 h; max response: stronger effect = lower value. The method in brief:
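ARE-bla HepG2 cells (2,000/well) rested 5 hrs at 37C/5% CO2, then exposed to compounds in DMSO for 16 hrs. Viability was read in the same wells as intracellular ATP by luminescence, 30 min at room temperature after reagent addition.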

Assay [10] in a line: qHTS assay for cell viability of HEK293 cells (AID 743288). Further: nearly all actives have a fitted effect of over 50% in size. Further: potency means the concentration at half of the fitted maximal effect. To be noted: ATP luminescence (CellTiter-Glo), 18 h; max response: stronger effect = lower value. The gist of the method: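 Parental HEK293 cells were seeded at 2,000 cells/well, rested at least 5 h at 37 C, then exposed to compounds in DMSO for 18 h at 37 C. Viability was read as ATP-dependent luciferase luminescence after 30 min at room temperature.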

The nature of assay [11]: qHTS assay for cell viability of the p53RE-bla HCT-116 cell line (AID 743292). Further: on the % scale 0 is the no-effect control and ±100 the full control effect; nearly all actives have a fitted effect of over 55% in size. The method in brief:
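ATP-based luminescent viability (CellTiter-Glo, 30 min RT) after 16 h compound treatment at 37 C of p53RE-bla HCT-116 cells, seeded at 4,000 cells/well and rested 5 h before dosing.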

The target of assay [12] is Glucocorticoid receptor (Homo sapiens) (UniProt P04150). Put plainly: qHTS assay for small molecule antagonists of glucocorticoid receptor signaling (AID 588533; active means well fitted inhibition curve with a large enough effect in the signal ratio, with a control signal flat, not every such curve was filed as active; the % refers to the signal ratio;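 further: cells stimulated with 2 nM dexamethasone as agonist; on the % scale 0 is the no-effect control and ±100 the full control effect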). The method in brief:
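Antagonist-mode qHTS: compound titrations added to GRE-bla HeLa cells, then dexamethasone 2 nM final; 18 h, 37 C. CCF4 FRET fluorescence normalized to dexamethasone and DMSO; IC50 from Hill fit.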

The target of assay [13] is Peroxisome proliferator-activated receptor gamma (Homo sapiens) (UniProt P37231). Kind of assay: qHTS assay for small molecule agonists of peroxisome proliferator-activated receptor gamma signaling (AID 588536; active means well fitted curve in the direction sought with a large enough effect in the signal ratio, with a control signal flat, not every such curve was filed as active; the % refers to the signal ratio;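 further: 0% = DMSO basal wells and 100% = rosiglitazone at 2 µM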). The method in brief:
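PPAR-gamma-UAS-bla HEK293 cells in medium with 1% charcoal/dextran-treated FBS were exposed to compounds for 16 h at 37 C. Beta-lactamase activity was read with CCF4 substrate (405 nm excitation, 460/530 nm emission).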

Assay [14] deals with Retinoic acid receptor RXR-alpha (Homo sapiens) (UniProt P19793). Kind of assay: qHTS assay for small molecule agonists of retinoid X receptor alpha signaling (AID 588544; calls by dose curve; further: potency means the concentration at half of the fitted maximal effect;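 on activation: 0% = DMSO basal wells and 100% = reference agonist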).
Retinoic acid receptor RXR-alpha (Homo sapiens), sequence (P19793 whole entry, looked up): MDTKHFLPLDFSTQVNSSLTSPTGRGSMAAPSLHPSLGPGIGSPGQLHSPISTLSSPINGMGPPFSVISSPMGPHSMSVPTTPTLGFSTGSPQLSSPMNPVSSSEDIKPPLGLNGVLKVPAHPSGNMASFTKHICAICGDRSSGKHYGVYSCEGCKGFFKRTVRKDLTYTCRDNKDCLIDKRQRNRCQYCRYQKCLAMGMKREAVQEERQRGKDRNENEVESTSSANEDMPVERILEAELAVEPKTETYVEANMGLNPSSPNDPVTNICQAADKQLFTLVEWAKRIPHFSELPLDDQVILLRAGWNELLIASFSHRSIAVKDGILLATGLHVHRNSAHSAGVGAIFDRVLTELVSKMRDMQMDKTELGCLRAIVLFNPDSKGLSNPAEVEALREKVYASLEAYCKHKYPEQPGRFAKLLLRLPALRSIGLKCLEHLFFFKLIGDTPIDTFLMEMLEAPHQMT
Assay [15] has as its target Thyroid hormone receptor beta (Homo sapiens) (UniProt P10828). Kind of assay: qHTS assay for small molecule agonists of thyroid hormone receptor beta signaling (AID 588545; calls by dose curve;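 further: 0% = DMSO only and 100% = 10 nM T3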). The method in brief: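 TR-UAS-bla GripTite HEK 293 cells (2500/well, medium with 2% charcoal/dextran FBS) were treated in agonist mode for 18 h at 37 C, titrated. Beta-lactamase was read by CCF4 ratio after 2 h; normalized to 10 nM T3 (100%) and DMSO, Hill-fitted for EC50 and efficacy.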

Assay [16] is described as follows: qHTS assay for small molecule antagonists of retinoid X receptor alpha signaling (AID 588546; active means well fitted inhibition curve with a large enough effect in the signal ratio, with a control signal flat, not every such curve was filed as active; the % refers to the signal ratio;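 further: cells stimulated with 9-cis-retinoic acid as agonist; on the % scale 0 is the no-effect control and ±100 the full control effect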). To be noted: HEK293T RXRa-UAS-bla, beta-lactamase ratio, antagonist mode; measured here: W530 green channel, cytotoxicity proxy. The method in brief: (§2)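 Beta-lactamase reporter inhibition, read as CCF4 fluorescence ratio (ex 405, em 460/530 nm) after 2 h at RT. HEK293T UAS-bla cells, 2500/well, were stimulated with 9-cis-RA at 500 or 100 nM final alongside test compound for 18 h at 37 C.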

For assay [17], the target named is Retinoic acid receptor RXR-alpha (Homo sapiens) (UniProt P19793). The assay is described as above. To be noted: HEK293T RXRa-UAS-bla, beta-lactamase ratio, antagonist mode. The gist of the method: as §2
For assay [18], the target named is Thyroid hormone receptor beta (Homo sapiens) (UniProt P10828). Kind of assay: qHTS assay for small molecule antagonists of thyroid hormone receptor beta signaling (AID 588547; active means well fitted inhibition curve with a large enough effect in the signal ratio, with a control signal flat, not every such curve was filed as active; the % refers to the signal ratio;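 further: cells stimulated with 0.4 nM T3 agonist during compound exposure; series mostly up to about 77 µM; on the % scale 0 is the no-effect control and ±100 the full control effect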). To be noted: TR-UAS-bla HEK293, beta-lactamase ratio, antagonist mode, 18 h. The gist of the method:
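TR-UAS-bla GripTite HEK293 cells in 2% charcoal/dextran FBS medium were preincubated 4 h at 37 C, given compound (0.59 nM to 92 uM) plus 0.4 nM T3 (final) for 18 h, then CCF4 for 2 h at RT; Hill fit gave IC50.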

Assay [19] addresses Nuclear receptor subfamily 1 group I member 2 (Rattus norvegicus) (UniProt Q9R1A7). Kind of assay: qHTS assay for small molecule activators of the rat pregnane X receptor (rPXR) signaling pathway (AID 651751; call rule not given here; further: 0% is about no effect). To be noted: rPXR reporter cells, luciferase (One-Glo), 24 h.
Assay [20] concerns the target Peroxisome proliferator-activated receptor delta (Homo sapiens) (UniProt Q03181). Put plainly: qHTS assay for small molecule agonists of peroxisome proliferator-activated receptor delta signaling (AID 588534; calls by dose curve;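 further: 0% = DMSO basal wells and 100% = positive control agonist at 10 µM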). The method in brief:
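Cell-based beta-lactamase reporter assay run in agonist mode: cells seeded and incubated 5 hrs at 37 C, compounds added and incubated 18 hrs at 37 C. CCF4 dye fluorescence read after 2 hrs at RT; EC50 and efficacy from Hill fits.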

Peroxisome proliferator-activated receptor gamma (Homo sapiens), sequence (P37231 whole entry, looked up): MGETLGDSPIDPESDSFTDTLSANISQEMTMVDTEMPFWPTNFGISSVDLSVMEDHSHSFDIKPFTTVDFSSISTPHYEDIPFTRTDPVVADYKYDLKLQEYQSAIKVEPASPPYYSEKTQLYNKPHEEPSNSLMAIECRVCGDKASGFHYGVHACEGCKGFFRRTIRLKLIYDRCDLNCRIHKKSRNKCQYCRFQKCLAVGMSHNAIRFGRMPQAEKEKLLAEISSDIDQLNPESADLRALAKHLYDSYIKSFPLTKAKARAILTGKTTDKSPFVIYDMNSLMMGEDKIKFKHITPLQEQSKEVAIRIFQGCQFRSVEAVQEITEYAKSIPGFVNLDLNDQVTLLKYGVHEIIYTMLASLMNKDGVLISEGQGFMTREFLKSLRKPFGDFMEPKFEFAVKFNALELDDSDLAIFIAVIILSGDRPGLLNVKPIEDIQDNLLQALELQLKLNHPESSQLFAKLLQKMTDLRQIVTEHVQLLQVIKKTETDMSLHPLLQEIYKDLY
Thyroid hormone receptor beta (Homo sapiens), sequence (P10828 whole entry, looked up): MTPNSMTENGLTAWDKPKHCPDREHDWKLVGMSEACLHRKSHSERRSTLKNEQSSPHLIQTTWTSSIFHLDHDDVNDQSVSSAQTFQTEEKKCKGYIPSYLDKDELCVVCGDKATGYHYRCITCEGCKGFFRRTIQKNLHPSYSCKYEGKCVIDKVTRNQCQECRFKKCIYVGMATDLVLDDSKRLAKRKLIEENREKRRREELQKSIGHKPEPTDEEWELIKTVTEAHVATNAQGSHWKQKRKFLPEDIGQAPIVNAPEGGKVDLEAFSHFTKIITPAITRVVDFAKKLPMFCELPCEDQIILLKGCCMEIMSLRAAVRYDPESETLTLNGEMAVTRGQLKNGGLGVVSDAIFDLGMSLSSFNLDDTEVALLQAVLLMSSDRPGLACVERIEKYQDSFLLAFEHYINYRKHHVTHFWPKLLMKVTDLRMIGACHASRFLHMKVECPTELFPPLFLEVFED
Peroxisome proliferator-activated receptor alpha (Homo sapiens), sequence (Q07869 whole entry, looked up): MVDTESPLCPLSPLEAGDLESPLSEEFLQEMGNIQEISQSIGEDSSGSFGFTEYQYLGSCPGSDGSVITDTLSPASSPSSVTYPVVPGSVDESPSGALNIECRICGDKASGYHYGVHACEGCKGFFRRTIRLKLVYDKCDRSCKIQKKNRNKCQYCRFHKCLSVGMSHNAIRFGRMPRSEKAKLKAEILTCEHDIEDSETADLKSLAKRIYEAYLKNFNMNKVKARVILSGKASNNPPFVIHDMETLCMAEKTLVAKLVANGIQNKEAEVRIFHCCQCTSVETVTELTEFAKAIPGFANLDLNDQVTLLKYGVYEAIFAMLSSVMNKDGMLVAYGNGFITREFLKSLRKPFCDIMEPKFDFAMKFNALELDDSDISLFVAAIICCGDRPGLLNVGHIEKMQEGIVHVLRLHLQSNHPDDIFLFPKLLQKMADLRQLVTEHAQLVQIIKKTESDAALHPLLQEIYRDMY
Glucocorticoid receptor (Homo sapiens), sequence (P04150 whole entry, looked up): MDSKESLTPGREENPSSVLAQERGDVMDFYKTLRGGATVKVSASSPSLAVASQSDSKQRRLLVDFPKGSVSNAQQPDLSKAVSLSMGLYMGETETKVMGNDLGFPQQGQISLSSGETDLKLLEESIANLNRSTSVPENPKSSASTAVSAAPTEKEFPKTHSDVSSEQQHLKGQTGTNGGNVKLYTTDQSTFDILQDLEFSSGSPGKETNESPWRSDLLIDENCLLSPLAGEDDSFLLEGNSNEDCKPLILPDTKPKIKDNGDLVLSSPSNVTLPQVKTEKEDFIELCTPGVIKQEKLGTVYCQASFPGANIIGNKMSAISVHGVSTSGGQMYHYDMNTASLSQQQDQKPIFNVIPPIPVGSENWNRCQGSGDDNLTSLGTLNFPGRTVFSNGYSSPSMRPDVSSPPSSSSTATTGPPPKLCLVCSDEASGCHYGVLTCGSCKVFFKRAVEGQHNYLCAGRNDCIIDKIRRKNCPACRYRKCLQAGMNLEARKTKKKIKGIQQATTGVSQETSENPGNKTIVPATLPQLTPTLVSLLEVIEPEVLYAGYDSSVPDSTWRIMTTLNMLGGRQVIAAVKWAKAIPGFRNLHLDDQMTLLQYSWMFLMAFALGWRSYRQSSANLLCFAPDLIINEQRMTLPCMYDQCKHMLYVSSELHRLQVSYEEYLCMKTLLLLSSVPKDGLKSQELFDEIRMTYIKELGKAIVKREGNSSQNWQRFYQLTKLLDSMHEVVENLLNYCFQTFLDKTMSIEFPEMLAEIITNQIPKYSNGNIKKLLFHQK
Nuclear receptor subfamily 1 group I member 2 (Rattus norvegicus), sequence (Q9R1A7 whole entry, looked up): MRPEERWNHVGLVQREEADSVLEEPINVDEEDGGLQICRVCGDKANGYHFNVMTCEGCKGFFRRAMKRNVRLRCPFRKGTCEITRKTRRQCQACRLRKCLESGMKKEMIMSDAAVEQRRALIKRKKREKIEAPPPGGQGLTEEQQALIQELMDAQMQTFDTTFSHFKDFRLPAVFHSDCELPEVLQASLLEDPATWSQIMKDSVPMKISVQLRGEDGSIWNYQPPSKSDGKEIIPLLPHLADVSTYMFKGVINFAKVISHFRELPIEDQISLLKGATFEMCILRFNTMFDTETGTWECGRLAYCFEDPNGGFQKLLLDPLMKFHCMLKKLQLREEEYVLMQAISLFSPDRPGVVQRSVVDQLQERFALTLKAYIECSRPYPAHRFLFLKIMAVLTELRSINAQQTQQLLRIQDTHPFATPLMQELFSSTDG

In the case of `COC(=O)N(C(=O)N1COC2(C(=O)OC)Cc3cc(Cl)ccc3C2=N1)c1ccc(OC(F)(F)F)cc1` (stereo unspecified), the Potency entry in assay [1], in [4], in [8] and in assay [11] was “inactive” throughout. For the same compound, the activation in assay [2] was 17.1% (inactive); in [5], -1.52% (inactive); in assay [6], 2.68% (inactive). Further, the max response is 21% in assay [3], -1.75% (inactive) in [7], -4.11% (inactive) in [9] and -21.9% (inactive) in [10].
`C=C(C)C(=O)OCC(CC)CCCC` (stereo unspecified): the Potency result in assay [1], in assay [12], in assay [13], in assay [14], in assay [15] and in assay [8] was “inactive” in each case. Besides, the activation was -12.2% (inactive) in assay [2], -3.24% (inactive) in [5] and 1.05% (inactive) in assay [6]. Further, the max response was -12.9% in assay [16]; -2.17% (inactive) in assay [17]; 5.11% (inactive) in assay [7]; -12.5% (inactive) in assay [9]; 2.46% (inactive) in assay [10]; -1.07% (inactive) in assay [19]. The activity change % (negative = inhibition) in [18] is 10.1% (inactive).
Turning to `ClC1=C(Cl)C2(Cl)C3C4OC4C(Cl)C3C1(Cl)C2(Cl)Cl` (stereo unspecified), the Potency entry in assay [1], in [12], in [4], in assay [13], in [14] and in [15] was “inactive” each time. For the same compound, the Potency result in assay [8] and in assay [11] was “inactive” in each case. For the same compound, the result in [20] was inactive. For the same compound, the max response in assay [3] was -5.72%; in [16] it was -11.3%; in [17], -6.75% (inactive); in assay [9], 0.273% (inactive). The activity change % (negative = inhibition) in assay [18] is 16.3% (inactive). For the same compound, the activation is -0.997% (inactive) in assay [5] and -0.371% (inactive) in assay [6].
As for `CCC[CH2][Sn]([Cl])([CH2]CCC)[CH2]CCC`, the Potency result in [1] was “inactive”. Also, the activation was -5.41% (inactive) in assay [2] and 8.68% (inactive) in assay [6]. Besides, the Potency in assay [14] is 0.398 µM (active); in assay [10] it was 50.1 µM (active). The max response in assay [7] was 2.3% (inactive).
Turning to `CCC(C)Nc1c([N+](=O)[O-])cc(C(C)(C)C)cc1[N+](=O)[O-]` (stereo unspecified), the Potency result in assay [1], in [12], in assay [4], in assay [13], in assay [14] and in assay [15] was “inactive” throughout. Further, the activation in [2] was -11.2% (inactive); in assay [6], 5.25% (inactive). Moreover, in [20], the call was inactive. Moreover, the max response in assay [3] is -21.7%; in [7] it was 8.22% (inactive); in assay [9] it was 11% (inactive); in assay [10], -2.45% (inactive).
As to `Brc1ccc(Oc2ccccc2)cc1`, the Potency result in assay [1], in assay [12], in assay [4], in [13], in assay [14] and in assay [8] was “inactive” in each case. Moreover, the Potency entry in assay [11] is “inactive”. The values for the activation in [2], in [5] and in assay [6] were 1.51% (inactive), 1.17% (inactive) and -0.643% (inactive), respectively. The compound was classed as inactive in assay [20]. In addition, the max response in assay [3] was 2.82%; in assay [16], -7.34%; in assay [17] it was 1.13% (inactive); in [7] it was -0.584% (inactive); in assay [9], -10.2% (inactive); in [10], -5.38% (inactive). For the same compound, the max response in assay [19] is -2.47% (inactive). The activity change % (negative = inhibition) in assay [18] is -9.48% (inactive).
